We go through ten compounds from PubChem BioAssay.

Values without a mark were called inactive.

A short description of this experiment: E. coli growth modulation, two-sided OD650, primary screen, E. coli filamentation project, strain DRC41, 24 h (AID 1093).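 Further: MC1000 strain lacking acrAB efflux and sulA so SOS filamentation is blocked; test concentration not given here.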 The following applies: OD650, 24 h, higher = more signal, called active from +8 up or from −8 down.
Turning to `CC(C)C(O)C1C=CC2C(=O)N(C)C(=O)C2N1Nc1ccccc1` (stereo not given), the z-score was -0.381. The value for `Cc1c(NC(=O)/C(C#N)=C/C=C/c2ccc(N(C)C)cc2)c(=O)n(-c2ccccc2)n1C` was 0.482. The value for `COc1cc(CO)cc(I)c1O[C@H]1C=C(C(=O)NCCO)C[C@@H](N(Cc2ccc(F)cc2)C(=O)C2CCCO2)[C@@H]1O` (stereo not given in full) was 3.2; that for `O=C1C[C@@](C(=O)NCC(F)(F)F)(c2ccc([N+](=O)[O-])cc2)[C@@H](c2ccc(CO)cc2)N1C1CCCCC1` was 0.258. `COC(=O)Cn1c(C(=O)N2CCCC2)cc2c1C[C@H]1CN(C(=O)c3ccccc3)[C@@](Cc3ccc(F)cc3)(C(=O)OC)[C@@H]21`: the z-score is 0.782. Consider `O=C(CS)NCCCCCCNC(=O)[C@H]1C[C@H]2C(=O)N[C@@H](Cc3ccccc3)C(=O)N2[C@H]1c1cccc(OCCO)c1`, for which the z-score was -0.23. `COc1cc2c(cc1OC)CN(C(=O)[C@H]1[C@@H]3C(=O)O[C@@H](c4ccccc4)[C@@H](c4ccccc4)N3[C@@H](c3ccc(OCCO)cc3)[C@]13C(=O)Nc1ccc(C#CC4(O)CCCCCC4)cc13)CC2`: the z-score was 2.32. The value for `O=C1O[C@H](c2ccccc2)[C@H](c2ccccc2)N2[C@H]1[C@@H](C(=O)O)[C@]1(C(=O)Nc3ccccc31)[C@H]2c1ccc(O)cc1` was -0.423; that for `CC(=O)N1Cc2ccccc2C[C@]2(N=C(c3ccc(OCCCO)cc3)O[C@@H]2c2ccccc2)C1=O` was 1.52; that for `Cc1ccc(S[C@]2(C(=O)O)CC(=O)N(Cc3ccccc3Cl)[C@@H]2c2ccc(CO)cc2)cc1` was -0.0647.
